Bioassay records: PubChem, National Center for Advancing Translational Sciences (NCATS)
GLS inhibitor: inhibitors of human glutaminase (GLS). Potency, µM (series often up to 45.5 µM), actives largely listed as inhibitors. 410,000 tested, 0.21% active. GLS enzymatic activity, qHTS titration
Target sequence (O94925 whole entry, looked up): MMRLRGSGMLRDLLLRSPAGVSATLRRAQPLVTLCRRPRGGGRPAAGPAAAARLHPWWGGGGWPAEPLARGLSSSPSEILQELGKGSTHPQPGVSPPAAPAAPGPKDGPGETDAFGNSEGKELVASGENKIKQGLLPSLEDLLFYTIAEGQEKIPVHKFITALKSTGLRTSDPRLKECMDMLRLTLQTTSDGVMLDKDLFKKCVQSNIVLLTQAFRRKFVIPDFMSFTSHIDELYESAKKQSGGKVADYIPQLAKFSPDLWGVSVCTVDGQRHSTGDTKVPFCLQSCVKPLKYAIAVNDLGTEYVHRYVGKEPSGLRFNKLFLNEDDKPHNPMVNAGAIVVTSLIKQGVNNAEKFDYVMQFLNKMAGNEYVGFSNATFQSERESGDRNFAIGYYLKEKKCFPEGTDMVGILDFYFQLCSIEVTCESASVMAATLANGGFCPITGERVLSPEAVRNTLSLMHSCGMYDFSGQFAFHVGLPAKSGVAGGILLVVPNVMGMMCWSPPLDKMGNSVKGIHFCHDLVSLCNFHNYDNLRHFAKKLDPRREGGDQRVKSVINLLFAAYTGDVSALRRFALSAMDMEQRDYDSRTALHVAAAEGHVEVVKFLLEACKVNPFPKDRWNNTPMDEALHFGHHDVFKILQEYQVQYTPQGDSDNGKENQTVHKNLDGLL
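hKGA; 45 mM KH2PO4 pH 8.2 + 0.02% Tween-20; cpd via pin tool; 1 mM Gln soln; GluOx/HRP/Amplex Red; RT 30 min; fluor. t0 & final.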
p53 reactivation: mutant p53 re-activation in reporter cells. H1299 p53-A138V BP100-luciferase reporter, luminescence, 24 h. 320,000 tested, 0.063% active. Potency, µM (doses to about 92.2 µM), hits mostly activators; note: nearly all actives have a fitted effect of over 45% in size
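p53-null H1299 cells stably carrying temperature-sensitive p53-A138V and a BP100-luciferase reporter were pinned with compounds (4-point, 1:5 series) and held 24 hrs at 37 deg C. Luminescence was read 10 min after detection reagent.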
BRCA1 expr act: BRCA1 expression activation. MCF7-BRCA1-FFLuc reporter, luminescence, 48 h; response scale: scaled: vehicle 0%, 10 µM genistein 100%. 380,000 tested, 1.1% active. AID 624202. Potency, µM (top dose mostly 46.1 µM), most hits filed as activators; note: nearly all actives have a fitted effect of over 80% in size
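MCF7-BRCA1-FFLuc cells, 2000/well in phenol-red-free MEM, attached 2 h then treated 48 h at 37 C. Luciferase luminescence read 15 min after reagent; normalized to genistein maximum activation (10microM) and DMSO, concentration-response fitted.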
TSHR antag: antagonists of human thyroid stimulating hormone receptor; P16473; TSHR-expressing cells, TSH-stimulated cAMP HTRF, 2 h; stronger effect = lower value; activity change, negative = inhibition, % at 11.5 µM; 330,000 tested, 0.2% active;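 active = activity change below a set negative limit, meaning inhibition stronger than a set level, cut at about -70% in these data; inconclusive = activity change between two set negative limits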
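Cell-based HTRF cAMP assay; TSHR cells + compound, TSH EC80 (4nM final), 2 h, 37 deg C. Lysis with anti-cAMP cryptate and cAMP-d2, 30 min RT, read 665/620 nm.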
TCR act: activators of T cell receptors; primary human leukocytes, anti-CD3, IL-2 HTRF, 48 h; Potency, µM (titrated, usually from 9.22 µM), most hits filed as activators; 330,000 tested, under 10 active
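Primary human leukocytes incubated 48 hr with anti-CD3 beads plus compound, without co-stimulation. Secreted IL-2 measured by HTRF (europium cryptate/d2 anti-IL-2 pair, 320 nm excitation, 665 nm emission).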
N370S GC: N370S glucocerebrosidase modulation, Gaucher chaperone candidate; N370S GC spleen homogenate, 4MU-glucoside fluorescence; Potency, µM (doses to about 59.4 µM), most hits filed as inhibitors; P04062; 330,000 tested, 0.092% active
Hits are given with their value. The list is not random: actives were taken first. Their share in the collection is about 1.4%. Unless noted, calls come from the whole dose curve; as a rule, active = well fitted curve in the direction sought with a large enough effect; inconclusive = small, poorly fitted or top-dose-only effect, or another doubt; inactive = no such curve, though single readings can be large; an effect the other way counts as inactive or inconclusive.

For CSc1ccccc1OCc1cc(C(=O)NC(C)Cc2cccc(C)n2)no1 (stereo not drawn) the results were GLS inhibitor inactive, p53 reactivation inactive, BRCA1 expr act inconclusive, TSHR antag inactive, TCR act inactive and N370S GC inactive.
For O=C(Nc1ccc(F)c(Cl)c1)N1CCCCCC1 the results were GLS inhibitor inactive, p53 reactivation inactive, BRCA1 expr act 8.9µM, TSHR antag inactive, TCR act inactive and N370S GC inactive.
Cc1cc(C)cc(OC(=O)CCN2C(=O)c3ccccc3C2=O)c1 was read as GLS inhibitor inactive, p53 reactivation inactive, BRCA1 expr act inactive, TSHR antag inactive, TCR act inactive and N370S GC inactive.
Screening COC(=O)C1=C[C@@H](C(=O)OC)C2C3=C(C(=O)[C@@]2(C)NC(=O)c2ccccc2)[C@H](C)[C@@H]2C(=O)N(C)C(=O)[C@@H]2[C@@H]3C1 (stereo partly drawn) returned N370S GC inactive.
`CC(C)c1ccc(Nc2c(-c3ccccn3)nc3ccccn23)cc1` gave GLS inhibitor inactive.
`COc1ccc(NC(=O)/C=C/c2ccc(F)cc2)cn1` gave GLS inhibitor inactive, p53 reactivation inconclusive, BRCA1 expr act inactive, TSHR antag inactive, TCR act inactive and N370S GC inactive.
Screening CCCCOc1ccc(C2(C)CC(=O)NC2=O)cc1 (stereo not drawn) returned GLS inhibitor inactive, p53 reactivation inactive, BRCA1 expr act 12.6µM, TSHR antag inactive, TCR act inactive and N370S GC inactive.
Cc1ccc(C(=O)NCC(=O)N(C)Cc2ccccc2C)s1 was read as GLS inhibitor inactive and BRCA1 expr act 11µM.
Screening CCn1c2ccccc2c2cc(NC(=O)N3CCCCC3)ccc21 returned GLS inhibitor inactive and BRCA1 expr act 8.9µM.
For CCn1c(COc2ccccc2C)nc2ccccc21 the results were GLS inhibitor inactive, p53 reactivation inconclusive, BRCA1 expr act 7.9µM, TSHR antag inactive, TCR act inactive and N370S GC inactive.
For CCOC(=O)c1cc(C)n(CC2CCC(C(=O)Nc3ccc(Cl)cc3)CC2)c1C (stereo not drawn) the results were GLS inhibitor inactive.
Cc1cc(C)n(C(=O)/C(C#N)=N/Nc2cc(Cl)cc(Cl)c2)n1 was read as GLS inhibitor inactive, p53 reactivation inactive, BRCA1 expr act inactive, TSHR antag -82, TCR act inactive and N370S GC inactive.
Cc1cccc(-c2noc(CN(C)C(=O)c3ccoc3C)n2)c1 was read as GLS inhibitor inactive, p53 reactivation inactive, BRCA1 expr act inactive, TSHR antag inactive, TCR act inactive and N370S GC inactive.
Screening Cc1c(CC(=O)NCC(=O)O)c(=O)oc2cc3occ(-c4ccccc4)c3cc12 returned GLS inhibitor 3.98µM, p53 reactivation inactive, BRCA1 expr act inactive, TSHR antag inactive, TCR act inactive and N370S GC inactive.
Screening Cc1ccc(NC(=O)c2ccc(OC(=O)CCN3C(=O)c4ccccc4C3=O)cc2)cc1 returned GLS inhibitor inactive, p53 reactivation inactive, BRCA1 expr act 7.1µM, TSHR antag inactive, TCR act inactive and N370S GC inactive.
For c1cncc(-c2nnc(-c3ccco3)o2)c1 the results were GLS inhibitor inactive, p53 reactivation inactive, BRCA1 expr act inactive, TSHR antag inactive, TCR act inactive and N370S GC inactive.
`O=C(C1CC(c2ccccc2O)=NO1)N1CCc2ccccc2C1` (stereo not drawn) gave GLS inhibitor inactive, p53 reactivation inactive, BRCA1 expr act inconclusive, TSHR antag inactive, TCR act inactive and N370S GC inactive.
Screening N#Cc1ccc(C(=O)Nc2ccccc2-c2nc3ccccc3s2)c(F)c1 returned GLS inhibitor inactive and BRCA1 expr act inactive.
`CN1CCN(C(=S)NC(=O)c2ccc(C(C)(C)C)cc2)CC1` gave GLS inhibitor inactive, p53 reactivation inactive, BRCA1 expr act inactive, TSHR antag inactive, TCR act inactive and N370S GC inactive.
For CC(C)CN(CC(C)C)c1ccc(/C=C/c2nc3ccccc3s2)cc1 the results were BRCA1 expr act inactive.
Screening COCCCNC(=O)COc1ccc(Br)cc1Cl returned GLS inhibitor inactive, p53 reactivation inconclusive, BRCA1 expr act 12.6µM, TSHR antag inactive, TCR act inactive and N370S GC inactive.
`O=C(C[n+]1ccncc1)c1cccc2ccccc12` gave BRCA1 expr act inactive.
`Cc1cc(CN(C)C(=O)c2ccc3nc(Cc4ccccc4F)oc3c2)n[nH]1` gave GLS inhibitor inactive, p53 reactivation inactive, BRCA1 expr act inactive, TSHR antag inactive, TCR act inactive and N370S GC inactive.
For Cc1ccccc1-c1nc(NCc2cccs2)c2ccccc2n1 the results were N370S GC 7.1µM.
`Cc1cccc(CN2CCN(CC(=O)Nc3c(C)cccc3C)S2(=O)=O)c1` gave GLS inhibitor inactive.
`O=C(CNC(=O)c1ccc(Cl)cc1)c1ccc(Cl)cc1` gave GLS inhibitor inactive, p53 reactivation inactive, BRCA1 expr act 11.2µM, TSHR antag inactive, TCR act inactive and N370S GC inactive.
Nc1ccc2oc3ccccc3c2c1 was read as GLS inhibitor inactive, p53 reactivation inconclusive, BRCA1 expr act 3.2µM, TSHR antag inactive, TCR act inactive and N370S GC inactive.
For O=c1c2ccccc2sn1-c1ccc(F)cc1 the results were GLS inhibitor 10µM, p53 reactivation inconclusive, BRCA1 expr act inactive, TSHR antag inactive and TCR act inactive.
Screening CCN1C(=O)/C(=C/N2CCc3ccccc32)SC1=S returned GLS inhibitor inactive, p53 reactivation inactive, BRCA1 expr act 3.16µM, TSHR antag inactive, TCR act inactive and N370S GC inactive.
`CC(=O)Nn1cc2c(c1-c1ccccc1)c(=O)n(C)c(=O)n2C` gave GLS inhibitor inactive, p53 reactivation inactive, BRCA1 expr act inactive, TSHR antag inactive, TCR act inactive and N370S GC inactive.
`Cc1ccc(-c2noc(-c3cccs3)n2)cc1` gave GLS inhibitor inactive, p53 reactivation inconclusive, BRCA1 expr act inactive, TSHR antag inactive, TCR act inactive and N370S GC inactive.
